# Test results from PubChem BioAssay (NCATS).
# Values without a mark were called inactive. Records with an inconclusive call do not appear. A call without a number means that no potency is given here. Active and inactive are the calls of the source. Unless noted, calls come from the whole dose curve; as a rule, active = well fitted curve in the direction sought with a large enough effect; inconclusive = small, poorly fitted or top-dose-only effect, or another doubt; inactive = no such curve, though single readings can be large; an effect the other way counts as inactive or inconclusive.
# What was measured:
# [1] = NS1 protein of Zika virus - qHTS assay to identify small molecule inhibitors in human HEK 293 cells (AID 1347053); note: nearly all actives have a fitted effect of over 55% in size
# In short: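 Compound-treated (1 h pre-infection) HEK 293 cells infected with ZIKV MR766, MOI = 0.5; after 24 h at 37 C, NS1 read by TR-FRET; data normalized to uninfected and infected controls.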
# [2] = target: T1, Tyrosine-protein phosphatase non-receptor type substrate 1 (Homo sapiens) + Leukocyte surface antigen CD47 (Homo sapiens) (UniProt P78324+Q08722); experiment: CD47-SIRPalpha protein protein interaction - LANCE assay qHTS validation (AID 1347057; active = well fitted curve in the direction sought with a large enough effect in the signal ratio, with a control signal flat, not every such curve was filed as active; the % refers to the signal ratio)
# In short: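 Inhibition of soluble CD47/SIRPalpha ectodomain association by titrated compounds, measured as 665/615 nm time-resolved FRET ratio after sequential 30 min room-temperature incubations.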
# [3] = target: T1, Tyrosine-protein phosphatase non-receptor type substrate 1 (Homo sapiens) + Leukocyte surface antigen CD47 (Homo sapiens); experiment: CD47-SIRPalpha protein protein interaction - HTRF assay qHTS validation (AID 1347058; active = well fitted curve in the direction sought with a large enough effect in the signal ratio, not every such curve was filed as active; the % refers to the signal ratio)
# In short: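 Soluble extracellular domains (6His-CD47, Avi-tag-biotinylated SIRPalpha) in PBS pH 7.4 with 0.05% IGEPAL CA-630. Compounds were preincubated 30 min at RT with CD47 and anti-His-Eu, then SIRPalpha and SAV-XL665 were added. TR-FRET 665/615 ratio.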
# [4] = target: T1, Tyrosine-protein phosphatase non-receptor type substrate 1 (Homo sapiens) + Leukocyte surface antigen CD47 (Homo sapiens); experiment: CD47-SIRPalpha protein protein interaction - Alpha assay qHTS validation (AID 1347059);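 note: bead proximity luminescence from CD47 binding SIRPalpha after compound preincubation with SIRPalpha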; note: potency is the fitted concentration of half-maximal effect
# In short: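 AlphaScreen signal between CD47-His (12.5 nM) and biotin-SIRPalpha (25 nM) soluble extracellular domains, bead-captured via Ni-NTA and streptavidin. Compounds, in 7-point titrations, met SIRPalpha 30 min before CD47; PBS pH 7.4 with 0.05% IGEPAL.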
# [5] = target: Parathyroid hormone/parathyroid hormone-related peptide receptor (Homo sapiens) (UniProt Q03431); experiment: qHTS for PTHR1 Agonists: Optimization Screen against the NCGC LOPAC library (AID 1347079);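 note: GloSensor cAMP luminescence in HEK-293 GP2 cells expressing human PTHR1 with IBMX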
# In short: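 Signal increase flags agonism. GP2 cells, derived from HEK-293, express human PTHR1 and a GloSensor cAMP construct.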
# [6] = target: N-terminal Xaa-Pro-Lys N-methyltransferase 1 (Homo sapiens) (UniProt Q9BV86); experiment: qHTS Assay for Inhibitors of N-terminal methyltransferase 1 (NTMT1): LOPAC validation of the NTMT1 SAHH-coupled ThioGlo3 Assay (AID 1347143);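 note: SAH from peptide methylation measured as thiol fluorescence via SAHH coupling and ThioGlo3; nearly all actives have a fitted effect of over 70% in size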; note: potency is the fitted concentration of half-maximal effect
# In short: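 NTMT1 125nM + cpds (various conc.), 1 min RT; add SAM 100uM/SAHH 10uM/ThioGlo3 15uM (addition mix). SAHH-coupled thiol detection, Ex340/Em450, t0 and 30 min RT; signal normalized to background. LOPAC 1280-cpd pilot.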
# [7] = system: Zika virus NS2B-NS3 protease (unlinked); experiment: Optimization of GU AMC qHTS for Zika virus inhibitors: Unlinked NS2B-NS3 protease assay (AID 1347151); note: nearly all actives have a fitted effect of over 80% in size; note: potency is the fitted concentration of half-maximal effect
# In short: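 Noncovalent complex of NS2B hydrophilic domain and NS3 protease domain, 25 nM final, in 10 mM Tris-HCl pH 8.0, 0.01% Tween 20. AMC fluorescence change over 15 min at room temperature was fitted to a 4-parameter Hill equation.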
# Furin (Homo sapiens) = Furin (Homo sapiens) (UniProt P09958); experiment: Furin counterscreen qHTS for Zika virus inhibitors (AID 1347149); note: potency is the fitted concentration of half-maximal effect; nearly all actives have a fitted effect of over 70% in size
# In short: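 Counterscreen measures cleavage of 2 microM BOC-RVRR-AMC, below its ~15 microM Km, by 5 nM full-length human furin at pH 7.0 after a 15-min compound preincubation. Inhibition derives from the 15-min fluorescence increase at 37C.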
# [8] = Confirmatory screen NINDS Rhodamine qHTS for Zika virus inhibitors (AID 1347161);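 note: purified Zika NS2B-NS3 protease with linked NS2B cofactor domain and Rhodamine110 peptide substrate; nearly all actives have a fitted effect of over 60% in size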
# In short: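 In 10 mM Tris-HCl pH 8.0 containing 0.01% Tween 20, linked NS2B-NS3 protease (25 nM final) is exposed to test compounds for 15 min. Cleavage of 1.5 microM Rhodamine110 substrate is tracked by fluorescence over 15 min.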
# [9] = Vero cells viability qHTS for Zika virus inhibitors (AID 1347167)
# In short: (§1)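 Luminescent ATP readout (CellTiter Glo) after 30 min at 37 degrees C gives viability; cells in DMEM + 4% FBS were treated 24 to 48 hours with compound, following overnight attachment.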
# [10] = HepG2 cells viability qHTS for Zika virus inhibitors (AID 1347168)
# In short: as §1
# [11] = system: Zika virus NS2B-NS3 protease; experiment: Primary screen GU AMC qHTS for Zika virus inhibitors (AID 1347154); note: nearly all actives have a fitted effect of over 70% in size; note: potency is the fitted concentration of half-maximal effect
# In short: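 Fluorogenic AMC-substrate cleavage by noncovalent NS2B-NS3 protease complex (25 nM, pH 8.0 Tris buffer with Tween 20) followed for 15 minutes at room temperature (~20% conversion). Percent inhibition from ex340/em450 signal change, fitted by 4-parameter Hill equation.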
# [12] = target: Lysine-specific demethylase 5B (Homo sapiens) (UniProt Q9UGL1); experiment: Optimization screen for KDM5B Histone Demethylases FDH coupled qHTS against the LOPAC library (AID 1347166); details: KDM5B demethylation, FDH-coupled NADH fluorescence (FDH is formaldehyde dehydrogenase); at 57.5 µM (top of the series)
# In short: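 KDM5BDeltaAP (200nM final) in 50mM HEPES pH 7.5, 0.01% Tween-20 was preincubated with compound for 10 min at room temperature. A substrate mix of 12.5uM H3K4Me3, 25uM a-ketoglutarate, ascorbate, Fe2+, NAD+ and formaldehyde dehydrogenase was then added. NADH fluorescence (340/450 nm) was read initially and after 30 min.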
# [13] = system: Zika virus NS2B-NS3 protease (linked); experiment: 384 well plate NINDS AMC confirmatory qHTS for Zika virus inhibitors (AID 1347163); note: potency is the fitted concentration of half-maximal effect; nearly all actives have a fitted effect of over 50% in size
# In short: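 Enzyme (5, 30 or 60 nM final) first met test compounds for ~15 min. The AMC-tagged peptide Ac-VKTGKR-AMC followed at 30 microM. Fluorescence was then recorded at 25 min and scaled against no-enzyme and no-inhibitor wells.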
# [14] = system: Zika virus NS2B-NS3 protease (linked construct); experiment: 384 well plate NINDS Rhodamine confirmatory qHTS for Zika virus inhibitors (AID 1347164);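 note: fluorescence from protease cleavage of Ac-LKRR-rhodamine 110 substrate; potency is the fitted concentration of half-maximal effect; nearly all actives have a fitted effect of over 65% in size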
# In short: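 Linked protease at a final 5 nM, 30 nM or 60 nM was preincubated ~15 min with compounds, then given 10 microM Ac-LKRR-Rhodamine 110. Fluorescence (ex 485/em 538 nm) after 25 min in the dark at room temperature.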
# Sequence of N-terminal Xaa-Pro-Lys N-methyltransferase 1 (Homo sapiens) (Q9BV86 whole entry, looked up): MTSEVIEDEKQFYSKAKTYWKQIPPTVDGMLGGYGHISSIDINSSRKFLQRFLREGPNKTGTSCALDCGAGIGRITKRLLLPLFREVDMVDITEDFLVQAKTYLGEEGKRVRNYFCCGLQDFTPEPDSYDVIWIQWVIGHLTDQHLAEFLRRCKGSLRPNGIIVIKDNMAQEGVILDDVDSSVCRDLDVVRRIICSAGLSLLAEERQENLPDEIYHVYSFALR
# Sequence of Parathyroid hormone/parathyroid hormone-related peptide receptor (Homo sapiens) (Q03431 whole entry, looked up): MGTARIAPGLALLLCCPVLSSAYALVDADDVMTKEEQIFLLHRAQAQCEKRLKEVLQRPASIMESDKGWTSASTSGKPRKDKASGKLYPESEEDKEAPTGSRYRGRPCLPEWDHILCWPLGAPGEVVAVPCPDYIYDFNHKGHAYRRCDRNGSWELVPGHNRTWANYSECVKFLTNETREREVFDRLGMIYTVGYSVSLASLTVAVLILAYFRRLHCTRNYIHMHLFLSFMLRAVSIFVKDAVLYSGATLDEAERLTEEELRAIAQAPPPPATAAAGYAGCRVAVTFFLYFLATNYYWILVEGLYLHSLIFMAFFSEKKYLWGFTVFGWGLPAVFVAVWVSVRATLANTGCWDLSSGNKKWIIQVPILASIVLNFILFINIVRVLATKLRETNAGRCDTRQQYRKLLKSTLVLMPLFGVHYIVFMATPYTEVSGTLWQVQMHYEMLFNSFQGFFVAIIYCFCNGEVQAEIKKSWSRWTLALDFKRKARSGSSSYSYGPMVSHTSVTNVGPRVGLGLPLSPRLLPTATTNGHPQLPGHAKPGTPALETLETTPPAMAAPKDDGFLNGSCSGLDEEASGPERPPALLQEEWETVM
# T1 sequence (P78324 whole entry, looked up, the tested form may be a part): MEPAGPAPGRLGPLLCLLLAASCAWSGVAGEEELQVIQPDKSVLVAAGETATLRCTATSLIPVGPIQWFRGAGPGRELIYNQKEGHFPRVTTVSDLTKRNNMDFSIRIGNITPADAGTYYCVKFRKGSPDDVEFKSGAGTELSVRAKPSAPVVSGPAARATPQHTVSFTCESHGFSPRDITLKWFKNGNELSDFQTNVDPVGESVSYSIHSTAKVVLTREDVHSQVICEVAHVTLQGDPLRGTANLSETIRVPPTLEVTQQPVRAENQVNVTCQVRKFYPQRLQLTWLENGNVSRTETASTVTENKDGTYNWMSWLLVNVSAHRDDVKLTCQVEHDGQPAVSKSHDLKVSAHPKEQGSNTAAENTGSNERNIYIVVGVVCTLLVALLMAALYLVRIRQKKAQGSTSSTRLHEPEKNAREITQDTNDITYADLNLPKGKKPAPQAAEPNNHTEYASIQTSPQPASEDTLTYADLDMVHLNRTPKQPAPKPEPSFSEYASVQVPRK
# T1 sequence (Q08722 whole entry, looked up, the tested form may be a part): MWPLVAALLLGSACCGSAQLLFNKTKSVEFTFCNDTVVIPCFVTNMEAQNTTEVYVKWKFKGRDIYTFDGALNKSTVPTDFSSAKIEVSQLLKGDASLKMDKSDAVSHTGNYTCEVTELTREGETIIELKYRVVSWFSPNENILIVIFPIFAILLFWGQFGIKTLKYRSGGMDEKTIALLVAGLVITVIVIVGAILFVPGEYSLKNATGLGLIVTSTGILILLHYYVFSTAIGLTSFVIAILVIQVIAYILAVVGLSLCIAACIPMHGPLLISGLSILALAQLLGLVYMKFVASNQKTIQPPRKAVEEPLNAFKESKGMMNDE
# Sequence of Lysine-specific demethylase 5B (Homo sapiens) (Q9UGL1 whole entry, looked up): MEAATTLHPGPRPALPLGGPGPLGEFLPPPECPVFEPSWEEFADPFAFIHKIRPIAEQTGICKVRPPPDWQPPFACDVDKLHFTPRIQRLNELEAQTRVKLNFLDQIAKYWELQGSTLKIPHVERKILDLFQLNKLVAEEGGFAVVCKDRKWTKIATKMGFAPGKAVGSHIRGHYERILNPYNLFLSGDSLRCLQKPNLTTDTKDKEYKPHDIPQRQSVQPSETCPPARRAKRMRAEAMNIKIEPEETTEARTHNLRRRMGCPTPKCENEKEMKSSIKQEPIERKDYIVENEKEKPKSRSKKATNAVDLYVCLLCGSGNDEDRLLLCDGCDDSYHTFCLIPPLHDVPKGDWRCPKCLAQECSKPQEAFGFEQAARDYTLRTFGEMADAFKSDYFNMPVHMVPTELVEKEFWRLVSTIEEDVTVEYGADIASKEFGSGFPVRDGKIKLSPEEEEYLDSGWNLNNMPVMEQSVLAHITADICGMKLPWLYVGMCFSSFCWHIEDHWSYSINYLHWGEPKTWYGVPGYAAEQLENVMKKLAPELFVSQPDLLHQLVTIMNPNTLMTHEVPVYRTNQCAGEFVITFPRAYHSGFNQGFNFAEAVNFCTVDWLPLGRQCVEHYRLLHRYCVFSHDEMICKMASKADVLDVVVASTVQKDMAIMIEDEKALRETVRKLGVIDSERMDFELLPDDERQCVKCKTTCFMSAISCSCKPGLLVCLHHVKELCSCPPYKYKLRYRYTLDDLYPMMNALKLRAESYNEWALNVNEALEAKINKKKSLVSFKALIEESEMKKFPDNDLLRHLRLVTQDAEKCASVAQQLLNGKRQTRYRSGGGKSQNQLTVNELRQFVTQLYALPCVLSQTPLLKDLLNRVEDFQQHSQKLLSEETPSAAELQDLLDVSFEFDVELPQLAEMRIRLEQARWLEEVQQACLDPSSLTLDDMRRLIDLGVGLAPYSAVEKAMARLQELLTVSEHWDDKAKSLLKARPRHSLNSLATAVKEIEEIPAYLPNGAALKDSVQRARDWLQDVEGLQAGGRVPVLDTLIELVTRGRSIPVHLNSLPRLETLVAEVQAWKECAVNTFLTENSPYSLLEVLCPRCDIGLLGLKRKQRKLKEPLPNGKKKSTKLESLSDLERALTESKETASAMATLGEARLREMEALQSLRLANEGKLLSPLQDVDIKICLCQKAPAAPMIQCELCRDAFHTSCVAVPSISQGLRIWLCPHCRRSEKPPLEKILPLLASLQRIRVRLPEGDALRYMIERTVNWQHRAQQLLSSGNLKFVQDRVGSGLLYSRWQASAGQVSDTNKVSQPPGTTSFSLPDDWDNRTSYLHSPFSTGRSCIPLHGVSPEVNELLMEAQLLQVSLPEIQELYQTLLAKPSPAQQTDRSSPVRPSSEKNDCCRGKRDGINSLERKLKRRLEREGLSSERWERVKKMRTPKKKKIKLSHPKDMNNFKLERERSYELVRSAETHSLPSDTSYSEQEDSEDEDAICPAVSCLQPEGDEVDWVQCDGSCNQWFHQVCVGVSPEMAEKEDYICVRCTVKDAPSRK
# Sequence of Furin (Homo sapiens) (P09958 whole entry, looked up): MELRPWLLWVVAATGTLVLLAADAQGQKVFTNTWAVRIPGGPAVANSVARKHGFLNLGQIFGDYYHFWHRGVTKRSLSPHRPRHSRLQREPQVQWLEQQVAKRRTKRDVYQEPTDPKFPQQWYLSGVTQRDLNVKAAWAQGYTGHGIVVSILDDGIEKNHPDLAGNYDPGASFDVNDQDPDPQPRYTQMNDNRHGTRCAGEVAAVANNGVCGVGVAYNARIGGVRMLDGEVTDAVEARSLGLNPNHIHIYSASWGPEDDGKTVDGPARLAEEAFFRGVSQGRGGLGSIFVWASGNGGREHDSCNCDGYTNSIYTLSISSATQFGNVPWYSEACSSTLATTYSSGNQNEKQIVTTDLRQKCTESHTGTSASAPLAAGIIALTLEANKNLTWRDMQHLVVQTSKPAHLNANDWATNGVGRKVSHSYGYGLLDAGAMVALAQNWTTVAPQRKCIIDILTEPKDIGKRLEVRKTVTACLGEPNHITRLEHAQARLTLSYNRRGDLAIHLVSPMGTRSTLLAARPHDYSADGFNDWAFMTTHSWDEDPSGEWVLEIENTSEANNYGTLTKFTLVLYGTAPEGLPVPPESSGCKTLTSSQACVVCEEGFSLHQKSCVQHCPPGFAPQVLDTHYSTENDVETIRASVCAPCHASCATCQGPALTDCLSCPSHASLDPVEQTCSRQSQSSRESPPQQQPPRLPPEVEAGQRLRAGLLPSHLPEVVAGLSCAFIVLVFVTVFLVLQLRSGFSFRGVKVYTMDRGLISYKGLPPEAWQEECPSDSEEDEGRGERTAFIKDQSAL
SMILES,Potency [1],Potency [2],outcome [3],Potency [4],Potency [5],Potency [6],Potency [7],Potency (Furin (Homo sapiens)),Potency [8],Potency [9],outcome [10],Potency [11],"activity, negative = inhibition [12]",Potency [13],Potency [14],"activity change, negative = inhibition [11]"
CC(N)(Cc1ccc(O)c(O)c1)C(=O)O (stereo not given),inactive,inactive,inactive,inactive,inactive,56.2 µM (active),inactive,,,,,,,,,
Cn1cc(C(F)(F)F)nc1-c1ccc(OCC(O)CNCCOc2ccc(O)c(C(N)=O)c2)cc1 (stereo not given),inactive,inactive,inactive,inactive,inactive,56.2 µM (active),26.7 µM (active),24.1 µM (active),inactive,inactive,inactive,,,,,
COC(=O)C(N)Cc1ccc(Cl)cc1 (stereo not given),inactive,inactive,inactive,inactive,inactive,inactive,inactive,,,,,,,,,
Cc1cc2c(cc1Cl)N(C(=O)Nc1ccnc3ccccc13)CC2,inactive,inactive,inactive,inactive,inactive,inactive,inactive,,,,,,,,,
NCCS(=O)O,inactive,inactive,inactive,inactive,inactive,inactive,inactive,,,,,inactive,,,,
CCCc1c(-c2ccc(O)cc2)nn(-c2ccc(O)cc2)c1-c1ccc(O)cc1,inactive,inactive,inactive,inactive,inactive,inactive,,,,,,,,,,
COC(=O)C(C)(N)Cc1ccc(O)cc1 (stereo not given),inactive,inactive,inactive,inactive,inactive,inactive,inactive,,,,,,,,,
Nc1ncnc2c1nc(Sc1ccc(Cl)cc1)n2[C@H]1OC2COP(=O)(O)O[C@@H]2C1O (stereo not given in full),inactive,inactive,inactive,inactive,inactive,inactive,inactive,,,,,,,,,
CSC(=N)N,inactive,inactive,inactive,inactive,inactive,inactive,inactive,,,,,inactive,-3.96%,,,
COC(=O)[C@H](NC(=O)c1cc(-c2ccccc2)nc2ccccc12)c1ccccc1,inactive,inactive,inactive,inactive,inactive,56.2 µM (active),23.8 µM (active),,,,,inactive,,,,
O=C(O)c1cccnc1C(=O)O,inactive,inactive,inactive,16.5 µM (active),inactive,inactive,inactive,,,,,inactive,6.25%,,,
O=C1Nc2ccc(I)cc2/C1=C/c1cc(Br)c(O)c(Br)c1,inactive,inactive,inactive,14.7 µM (active),inactive,56.2 µM (active),5.97 µM (active),,,,,inactive,-25%,89.1 µM (active),2.51 µM (active),
CCCCCCCCCCC/C=C\C(C)(C)/C=C\CCCC(=O)O,inactive,inactive,inactive,inactive,inactive,inactive,6.7 µM (active),,,,,,-18.4%,,,13.4% [at 6.83 µM]
O=C(O)C1=CCNCC1,inactive,inactive,inactive,inactive,inactive,inactive,inactive,,,,,inactive,-12.8%,,,
COc1cc(C(O)C(=O)O)ccc1O (stereo not given),inactive,inactive,inactive,inactive,inactive,inactive,inactive,,,,,inactive,-6.83%,,,
CC1CCN=C(N)S1 (stereo not given),inactive,inactive,inactive,inactive,inactive,inactive,inactive,,,,,,-2.36%,,,
Cn1c(=O)[nH]c2ncn(C)c2c1=O,inactive,inactive,inactive,inactive,inactive,inactive,inactive,,,,,inactive,-3.98%,,,
CCCn1c(=O)c(C)cn2nc(N)nc12,inactive,inactive,inactive,inactive,inactive,39.8 µM (active),29.9 µM (active),,,,,26.7 µM (active),-3980% (active),,,
COCc1nc2c([nH]1)c(=O)n(C)c(=O)n2CC(C)C,inactive,inactive,inactive,inactive,inactive,inactive,inactive,,,,,inactive,,,,
N[C@H](C(=O)O)c1cc(O)cc(O)c1,inactive,inactive,inactive,inactive,inactive,inactive,inactive,,,,,inactive,-24%,,,
CC(=O)N[C@@H](Cc1c[nH]c2ccccc12)C(=O)OCc1cc(C(F)(F)F)cc(C(F)(F)F)c1,inactive,inactive,inactive,inactive,inactive,inactive,inactive,,,,,inactive,,,,
NC(N)=NC(N)=Nc1ccccc1,inactive,inactive,inactive,inactive,inactive,inactive,inactive,,,,,inactive,-3.27%,,,
CNc1cc(NS(=O)(=O)c2ccc(N)cc2)nc(NC)n1,inactive,inactive,inactive,inactive,inactive,inactive,inactive,,,,,inactive,,,,
C#CCn1c(=O)c2c(ncn2C)n(C)c1=O,inactive,inactive,inactive,inactive,inactive,inactive,inactive,,,,,inactive,-2.26%,,,
CCCCCCC(=O)OC1CC(C)(C)NC(C)(C)C1,inactive,inactive,inactive,inactive,inactive,inactive,inactive,,,,,inactive,-0.896%,,,
